Compound activity: PubChem, several laboratories
This is a sample that favours compounds with a hit; in the whole collection about 5.1% have one here.
Cl transport mod = KCC2 cotransporter modulators, thallium flux, primary screen, cell-based, HEK293 KCC2, FluoZin-2 fluorescence, MLSMR | Solute carrier family 12 member 5 (Homo sapiens), Q9H2X9 | KCC2 cells, thallium flux FluoZin-2 fluorescence | B-score of Tl+ flux slope (higher = more flux/activation; lower = inhibition) at 10 µM | actives 2.2% (n = 190,000) | AID 1456, 2008;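 active = thallium flux slope and its plate-corrected score both differing from the plate sample mean at a set confidence after two filtering rounds, in either direction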;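 note: slope of fluorescence scaled to starting intensity during 10 to 20 s after thallium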
S1P3 antag = S1P3 receptor antagonists, primary screen, cell-based. Sphingosine 1-phosphate receptor 3 (Homo sapiens), Q99500. CHO S1P3 NFAT-BLA reporter, FRET fluorescence, antagonist mode. inhibition, % at 4.98 µM. actives 0.27% (n = 170,000). AID 485, 2006;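 active = inhibition above the plate cutoff, the mean inhibition of test wells on that plate plus 3 SD, cut at about 28% in these data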;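 note: cells challenged with S1P at its EC80 of 0.8 µM; blue over green emission ratio from cleaved BLA substrate after 4 h stimulation; 0% = S1P-stimulated wells and 100% = unstimulated DMSO-only wells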
Target sequence (Q99500 whole entry, looked up): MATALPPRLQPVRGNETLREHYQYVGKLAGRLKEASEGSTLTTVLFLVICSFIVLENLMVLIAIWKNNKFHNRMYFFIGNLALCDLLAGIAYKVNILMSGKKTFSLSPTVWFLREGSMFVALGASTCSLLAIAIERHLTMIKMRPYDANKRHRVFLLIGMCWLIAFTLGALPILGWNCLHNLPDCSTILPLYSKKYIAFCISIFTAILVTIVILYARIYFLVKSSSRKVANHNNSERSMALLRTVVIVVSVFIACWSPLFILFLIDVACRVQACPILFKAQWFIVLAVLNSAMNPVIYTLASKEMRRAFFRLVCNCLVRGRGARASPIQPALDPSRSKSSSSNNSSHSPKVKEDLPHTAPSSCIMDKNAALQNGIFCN
RAM network inh = inhibitors of the yeast RAM network, primary screen, dse1pr::URA3 reporter, 5-FOA selection | S. cerevisiae dse1pr::URA3 reporter, 5-FOA growth OD615, 2 d; analog-sensitive cbk1-as2 kinase mutant strain | inhibition, % at 50 µM | actives 1.8% (n = 190,000);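 active = inhibition above a set limit, 3 SD over mean compound inhibition, cut at about 8.4% in these data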;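 note: 0% = DMSO-only wells with no growth and 100% = 10 µM 1-NA-PP1 full growth; inhibition rescues growth on 5-FOA so higher OD means more RAM inhibition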
ROMK mod = ROMK potassium channel modulators, primary screen, cell-based, thallium flux, MLSMR library; B-score at 10 µM; Tet-inducible ROMK, thallium flux fluorescence; actives lie on both sides; ATP-sensitive inward rectifier potassium channel 1 (Homo sapiens), P48048; actives 2% (n = 130,000); AID 1918, 2009;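 active = signal ratio slope over the read window, or its plate-corrected B-score, at least 3 SD from the plate mean, either direction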;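 note: B-score of the F/F0 ratio slope over 7 to 12 s after thallium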
S1P4 ag = S1P4 receptor agonists, primary screen, cell-based; Sphingosine 1-phosphate receptor 4 (Homo sapiens), O95977; actives 0.35% (n = 220,000); AID 1509, 2009; activation, % at 4.98 µM; S1P4-expressing cell line, agonist reporter assay; in the data active = activation above about 11%;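 note: 0% = DMSO vehicle and 100% = reference agonist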
S1P4 antag = S1P4 receptor antagonists, primary screen, cell-based; S1P4-expressing cells, antagonist mode, reporter read-out; inhibition, % at 4.98 µM; Sphingosine 1-phosphate receptor 4 (Homo sapiens), O95977; actives 0.26% (n = 220,000); in the data active = inhibition above about 29%;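 note: 0% = wells stimulated with agonist and 100% = vehicle wells without agonist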
ROMK hit retest = ROMK channel modulator hit retest, confirmation, cell-based, thallium flux, duplicate, resupplied hits; fluorescence ratio; hits give low values; shares compounds with ROMK mod; actives 54% (n = 3,000); normalized thallium flux (F/F0 slope) at 10 µM;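 active = Flux at 10 µM at least 3 SD below or above vehicle control mean in one or both replicates; inconclusive = no clear call, values can overlap the other calls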
The depositor's hits bear a star; i = inactive; u = inconclusive; x = no result given.

SMILES	Cl transport mod	S1P3 antag	RAM network inh	ROMK mod	S1P4 ag	S1P4 antag	ROMK hit retest
Cc1ccccc1N1C(=O)NC(=O)/C(=C/c2ccc(N3CCOCC3)o2)C1=O	4.27	-8.4	x	x	-0.7	-7.3	x
COc1ccccc1-n1c(O)c(/C=N/N2CCCCC2)c(=O)n(-c2ccccc2OC)c1=S	-0.427	-11.9	x	0.0708	1.8	-1.2	x
CCc1n[nH]c(CCN)n1	0.775	-3.2	x	x	-0.2	5.5	x
C[n+]1c(-c2ccccc2)cc(-c2ccc(Cl)cc2)cc1-c1ccccc1	0.028	-4.9	1.2	-1.44	1.5	-8.6	x
CN(C)c1ccc(-[n+]2c(-c3ccccc3)cc(-c3ccccc3)cc2-c2ccccc2)cc1	-0.859	2.6	1.5	-2.22*	-3.8	20.4	0.0364*
O=C1NC(=O)N(Cc2ccccc2Cl)C(=O)/C1=C/N1CCOCC1	x	-44.4	4.6	x	-3.0	-25.2	0.0598*
CCn1c(O)c(/C=N/NC(=O)c2ccncc2)c(=O)[nH]c1=S	-0.76	-2.3	4.3	x	1.4	-12.7	x
COc1cc(CC2(CCc3ccncc3)C(=O)NC(=O)NC2=O)cc(OC)c1OC	-0.756	-8.0	-0.4	0.734	0.4	-24.8	x
CCOP(=S)(OCC)N1CCOCCOCCN(P(=S)(OCC)OCC)CCOCCOCC1	0.57	-0.6	2.4	-2*	-2.0	0.7	0.0761
CC(C)(C)n1cc(C(=O)c2ccccc2)cc1-c1ccccc1	0.78	-0.2	x	x	2.6	0.4	x
Cc1cccc(N/N=C(\C(N)=O)C2=NC(C)(C)Cc3ccccc32)c1	0.0188	8.1	0.1	-3.05*	-1.3	17.6	0.0588*
Cc1ccc2[nH]c(=S)n(-c3cccnc3)c(=O)c2c1	1.19	-1.8	x	0.205	1.4	-2.9	x
CCc1c(C)nc(N)nc1N1N=C1SC(C(C)=O)C(C)=O	0.342	-3.4	0.4	-0.0707	0.1	14.0	x
O=[N+]([O-])c1ccc(N2CCCCC2)c2ncccc12	-0.0982	-0.4	0.4	-0.864	-0.3	-8.2	x
O=c1c(C=NCCN2CCNCC2)c(O)n(C2CCCCC2)c(=O)n1C1CCCCC1	0.54	x	3.0	-3.71*	-0.3	-5.3	0.0751
O=[N+]([O-])c1ccc(N2CCCNCC2)c2ncccc12	-0.00536	-7.9	x	x	0.1	3.2	0.0389*
C=CCn1c(O)c(C(CC)=NCCN2CCN(C(=S)NC)CC2)c(=O)[nH]c1=O	-0.0909	-1.4	x	x	0.6	-17.8	x
c1cc(C2N3CCCN2CC3)ccn1 (stereo not drawn)	x	-0.1	x	x	0.8	-3.8	x
CCOC(=O)c1sc(/N=C/c2c(O)n(-c3cccc(C)c3)c(=O)[nH]c2=O)c(C#N)c1C	-2.82	-7.8	0.9	x	1.3	-13.9	x
CCNC(=O)C1OC(n2cnc3c(N)ncnc32)C(O)C1O (stereo not drawn)	x	-19.3	x	4.29*	-0.1	-21.0	u
CCOP(=O)(OCC)C1(C(=O)O)CCCC1	0.277	-1.6	x	x	-0.8	4.0	x
O=C1NC(=O)N(Cc2cccs2)C(=O)/C1=C/c1ccc(N2CCOCC2)cc1	0.0164	-3.0	2.9	-0.154	1.7	-11.8	x
O=C1NC(=O)N(c2ccc3c(c2)OCO3)C(=O)/C1=C\c1ccc(N2CCCCC2)o1	-1.78	-1.8	1.4	x	1.7	3.5	0.0524*
Cc1ccccc1N1C(=O)NC(=O)/C(=C\c2cc(Br)c(N3CCOCC3)o2)C1=O	i	13.2	0.0	x	-0.3	-6.5	0.0246*
CCOP(=O)(OCC)C(CC)N1CCOCC1 (stereo not drawn)	1.62	x	0.5	0.787	-3.2	3.2	x
SMILES	Cl transport mod	S1P3 antag	RAM network inh	ROMK mod	S1P4 ag	S1P4 antag	ROMK hit retest
CC(/C=N/NC(=O)c1n[nH]c2c1CCC2)=C\c1ccccc1	-0.624	x	1.4	5.51*	0.3	9.4	0.0903
COC(=O)C(O)(c1ccc(NC(=O)c2cccs2)cc1)C(F)(F)F (stereo not drawn)	0.23	4.6	x	x	1.0	-4.8	x
C/C=C1/CN2C3CC1C(CO)(C(=O)OC)C2Cc1c3n(C)c2ccccc12 (stereo not drawn)	-0.0941	x	x	x	x	x	x
N#CSCC(=O)N1c2ccccc2CCc2ccccc21	2.34	-21.1	1.0	-3.92*	1.2	5.9	0.0456*
Cc1ccc(N2C(=O)NC(=O)/C(=C\c3cccn3C(C)(C)C)C2=O)cc1	-0.718	-8.9	2.9	-0.17	-3.9	5.3	x
CCn1c(O)c(/C=N/NC(=O)c2ccccc2)c(=O)n(CC)c1=S	-0.271	7.1	x	x	-1.2	-3.8	0.0562*
COc1cc2c(cc1OC)-c1c(OC)c(OC)c(OC)c3ccnc(c13)C2=O	-2.87	10.3	2.4	-4.78*	-0.7	-1.9	0.0479*
C[C@H]1CCCC(=O)CCCCCc2cc(O)cc(O)c2C(=O)O1	-0.491	-7.1	1.7	x	0.3	-9.1	0.0631*
O=C(c1ccc2c3c(cccc13)CC2)C1CCCN(CC2CC2)C1 (stereo not drawn)	x	2.2	0.9	-3.3*	1.0	-8.3	0.0596*
O=C(c1ccc2c3c(cccc13)CC2)C1CCCN(Cc2ncc[nH]2)C1 (stereo not drawn)	0.141	-14.8	-0.7	-0.46	0.7	-5.3	x
CCC(C)c1ccc(N2C(=O)NC(=O)/C(=C/c3cccn3CCOc3ccc(C)cc3)C2=O)cc1 (stereo not drawn)	-0.836	-14.2	2.8	x	0.7	-12.6	0.0472*
c1ccc(-c2cc(-c3ccccc3)[n+](-c3ccccc3)c(-c3ccccc3)c2)cc1	-1.48	11.6	x	-3.57*	-0.7	15.0	0.044*
C=C(COC(=O)CCC(=O)O)CC1CC(O)[C@]2(C)OC3CC4OC5C[C@]6(C)O[C@]7(C)CCC8OC9C[C@]%10(C)OC%11C(C)=CC(=O)OC%11CC%10OC9C[C@@H](C)C8OC7CC6O[C@]5(C)C/C=C\C4OC3CC2O1 (stereo partly drawn)	0.576	x	x	x	x	x	0.0806
Cn1c(O)c(/C=C/C=Nc2ccccc2)c(=O)n(C)c1=S	-2.34	0.2	5.0	x	1.1	-9.7	0.0459*
O=Cc1c(C(=O)O)n(Cc2ccc(Cl)cc2)c2ccccc12	-1.76	-3.3	2.2	x	1.5	-13.1	0.0525*
CCCCCOc1ccc(C)cc1CN(CCCl)CCCl	0.825	-9.4	x	x	-2.9	3.6	x
CCN(CC)c1ccc(CNCCc2ccc(F)cc2)cc1	0.243	-4.6	1.4	-2.78*	-0.5	6.8	0.0542*
